Shown are actives, neighbours in structure and some others; about 6.3% of the full set was active somewhere.
TIM10 inh – growth inhibitors of isogenic TIM10 control yeast, primary screen, counter-screen for tim10-1 yeast inhibitor project, luminescence, uHTS. S. cerevisiae TIM10 strain growth, BacTiter-Glo luminescence, 24 h. inhibition, % at 10 µM. AID 463195, 2010. 330,000 tested, 1.4% active;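 active = inhibition of 40% or more at the single tested concentration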;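 also: wild-type TIM10 isogenic control strain grown at permissive 25 °C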
Mdm2-MdmX inh – inhibitors of human Mdm2-MdmX association, primary screen, cell-based, luminescence, split luciferase, SaOS-2, uHTS; Protein Mdm4 (Homo sapiens) + E3 ubiquitin-protein ligase Mdm2 (Homo sapiens), …; SaOS-2 split-luciferase Mdm2/MdmX complementation; inhibition, % at 8 µM; 330,000 tested, 3% active; AID 485346, 2010;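 active = inhibition of at least 50% at 8 µM in the primary screen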
Target sequence (O15151 whole entry, looked up): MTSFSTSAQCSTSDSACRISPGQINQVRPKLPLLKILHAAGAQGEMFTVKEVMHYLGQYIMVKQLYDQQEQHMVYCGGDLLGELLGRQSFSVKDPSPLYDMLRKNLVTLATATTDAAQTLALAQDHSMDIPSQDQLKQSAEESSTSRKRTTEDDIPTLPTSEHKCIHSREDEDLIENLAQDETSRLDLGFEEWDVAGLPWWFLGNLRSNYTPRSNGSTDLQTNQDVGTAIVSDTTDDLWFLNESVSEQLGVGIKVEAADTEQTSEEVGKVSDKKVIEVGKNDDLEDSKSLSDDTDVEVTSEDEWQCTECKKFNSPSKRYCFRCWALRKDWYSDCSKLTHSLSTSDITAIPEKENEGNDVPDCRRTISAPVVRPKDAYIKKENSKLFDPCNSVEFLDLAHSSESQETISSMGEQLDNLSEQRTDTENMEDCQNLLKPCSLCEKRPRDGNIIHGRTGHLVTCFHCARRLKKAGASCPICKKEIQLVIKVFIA
Target sequence (Q00987 whole entry, looked up): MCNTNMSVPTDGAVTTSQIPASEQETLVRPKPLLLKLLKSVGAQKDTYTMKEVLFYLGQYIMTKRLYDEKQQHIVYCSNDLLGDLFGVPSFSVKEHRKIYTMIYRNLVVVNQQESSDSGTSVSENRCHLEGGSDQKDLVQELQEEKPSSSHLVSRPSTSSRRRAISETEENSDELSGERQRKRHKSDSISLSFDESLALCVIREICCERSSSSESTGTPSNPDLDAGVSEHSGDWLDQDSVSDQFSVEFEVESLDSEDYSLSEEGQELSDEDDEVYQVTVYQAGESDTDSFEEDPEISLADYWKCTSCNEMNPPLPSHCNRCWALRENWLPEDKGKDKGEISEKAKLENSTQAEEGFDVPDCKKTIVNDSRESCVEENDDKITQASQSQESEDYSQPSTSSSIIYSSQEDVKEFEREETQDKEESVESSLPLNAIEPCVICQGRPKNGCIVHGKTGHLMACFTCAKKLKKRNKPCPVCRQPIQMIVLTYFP
tim10-1 inh – growth inhibitors of tim10-1 mutant yeast, primary screen, luminescence, uHTS | AID 463190, 2010 | inhibition, % at 20 µM | 330,000 tested, 2.2% active | S. cerevisiae tim10-1 ts strain growth, BacTiter-Glo, 24 h;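 active = inhibition of at least 40%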;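 also: mutant grown at 25 °C; 0% = DMSO wells with yeast and 100% = wells holding no yeast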
tim23-1 inh – growth inhibitors of tim23-1 mutant yeast, primary screen, luminescence, uHTS; AID 463212, 2010; S. cerevisiae tim23-1 growth, BacTiter-Glo luminescence, 24 h; 330,000 tested, 1.3% active; inhibition, % at 20 µM;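 active = growth inhibition of the mutant yeast at or above 50%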;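 also: temperature-sensitive mutant grown at 25 °C; plate controls were DMSO-treated mutant yeast for no effect and medium wells lacking yeast for full effect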
MPTP inh – mitochondrial permeability transition pore inhibitors, primary screen, biochemical, isolated mouse mitochondria, absorbance | Ca2+ swelling absorbance, 30 min | inhibition, % at 10 µM | 360,000 tested, 1.4% active | AID 602449, 2012;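 active = inhibition of 50% or more, scaled per plate between neutral and stimulator controls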;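 also: 0% = DMSO wells given calcium and 100% = 1 mM EGTA wells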
tim10-1 confirm – growth inhibitors of tim10-1 mutant yeast, confirmation, single concentration, luminescence, S. cerevisiae; shares compounds with tim10-1 inh; S. cerevisiae tim10-1 ts strain growth, BacTiter-Glo, 24 h; inhibition, % at 20 µM; 7,400 tested, 56% active;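 active = inhibition of yeast growth at or above a set limit in either of two repeat tests at 20 µM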;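 also: tim10-1 mutant grown at permissive 25 °C to find synthetic lethal compounds; 0% = DMSO yeast wells and 100% = medium wells without yeast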
TIM10 conf – growth inhibitors of wild-type TIM10 yeast, confirmation, counter-screen for tim10-1 synthetic lethality project, single concentration, luminescence, S. cerevisiae | S. cerevisiae tim10 strain growth, BacTiter-Glo luminescence, 24 h | inhibition, % at 10 µM | AID 463215, 2010 | shares compounds with TIM10 inh | 4,600 tested, 63% active;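 active = inhibition of yeast growth at or above a set limit in either of two replicates at 10 µM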;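 also: this counterscreen used the strain with wild-type TIM10; 0% = yeast with DMSO and 100% = medium wells lacking yeast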
Starred values were filed as active, the others as inactive; nt = no result shown.

SMILES | TIM10 inh | Mdm2-MdmX inh | tim10-1 inh | tim23-1 inh | MPTP inh | tim10-1 confirm | TIM10 conf
Cc1ccc(-c2ccc(CN3C(C)C(=O)N(Cc4cn(Cc5ccco5)nn4)CCS3(=O)=O)cc2)c(C)c1 (stereo unspecified) | nt | nt | nt | nt | -4 | nt | nt
C[C@@H]1COc2cc(N3CCN(Cc4ccccc4F)CC3)ccc2S(=O)(=O)N1 | nt | nt | nt | nt | 1 | nt | nt
CC(C)c1ccc(S(=O)(=O)N2CCN(C(=O)CCNC(=O)Nc3ccccc3)CC2)cc1 | 12 | 28 | 18 | 21 | 0 | nt | nt
CCCC(=O)NC(=S)Nc1cccc(Cl)c1N1CCCCC1 | 50* | 31 | 44* | 42 | 2 | 28 | 36*
CC1(C)CC(NC(=O)c2cc(COc3cccc(C(F)(F)F)c3)on2)CCO1 (stereo unspecified) | 13 | 17 | 48* | 31 | -2 | 19 | nt
Cc1ccc(C(=O)Nc2ccccc2C(=O)NCc2ccccc2)cc1 | 48* | -25 | 47* | 44 | 4 | 41* | 4
O=S(=O)(Nc1ccccc1)c1ccc(Oc2ncc(C(F)(F)F)cc2Cl)cc1 | 49* | 25 | 49* | 25 | 38 | 46* | 51*
CCOC(=O)N1CCN(C(=O)c2cc(-c3ccc(OCC)cc3)nc3ccccc23)CC1 | 21 | 19 | 34 | 27 | -1 | nt | nt
COc1ccc(/C=C/c2c(-c3ccc(OC)cc3)oc3ccc(-c4ccc(OC)cc4)cc23)cc1 | -12 | -3 | 9 | -6 | -2 | nt | nt
Cc1ncnc(N)c1CCCNc1ccccc1 | nt | nt | nt | nt | 2 | nt | nt
CC(=O)NC1C(c2nc3ccccc3s2)=C(c2ccccc2)C(=O)N1c1ccc(C)cc1 (stereo unspecified) | 51* | -26 | 53* | 34 | -1 | 51* | 37*
Cc1cccc(NC(=S)NNC(=O)c2csc3c2CCCC3)c1 | 43* | -56 | 45* | 20 | 7 | 45* | 16
COc1cccc(C(=O)N2CCC[C@H]2C(=O)N2CCC[C@H]2C(=O)NCc2ccccn2)c1 | nt | nt | nt | nt | 1 | nt | nt
CC1(C)CC(=O)C=C(c2ccc(-c3cccc4c3sc3ccccc34)cc2)C1=O | nt | nt | nt | nt | -1 | nt | nt
CCCc1c(C(=O)N/N=C/c2ccoc2)nnn1-c1nonc1N | nt | nt | nt | nt | 0 | nt | nt
Cc1cccc(Cc2cnc(NC(=O)c3ccc(C)o3)s2)c1 | 45* | -97 | 55* | 48 | 0 | 40* | 48*
COC(=O)c1ccccc1NC(=S)NC(=O)C1CCCCC1 | 30 | -1 | 41* | 41 | -2 | 34* | nt
CN(C(=S)Nc1ccc(Oc2ccccc2)cc1)c1ccc(O)cc1 | nt | nt | nt | nt | 44 | nt | nt
O=C(/C=C/c1ccc(Cl)cc1Cl)c1ccc[nH]1 | 54* | -10 | 47* | 18 | 3 | 39* | 40*
CCn1c2ccccc2c2cc(/C=N/n3cn[nH]c3=S)ccc21 | 48* | -13 | 51* | 37 | 6 | 35* | 49*
O=c1c2ccccc2nc(/C=C/c2ccc([N+](=O)[O-])o2)n1CCCO | 59* | 33 | 86* | -16 | -1 | 83* | 22
COC(=O)CCC(=O)c1oc2ccc(Br)cc2c1N | 44* | -7 | 41* | 45 | -2 | 34* | 31*
COC(=O)c1cc(=O)nc(NN=Cc2ccc(OC)cc2)s1 | nt | nt | nt | nt | 0 | nt | nt
CC[C@H](C)[C@@H](CN[C@H](CCCCNC)CNC)NCC1CCCC1 | 3 | 12 | -9 | -4 | 0 | nt | nt
CCN1C(=O)CS/C1=N\S(=O)(=O)c1ccc(Cl)cc1 | 7 | -17 | 6 | 16 | -1 | nt | nt
SMILES | TIM10 inh | Mdm2-MdmX inh | tim10-1 inh | tim23-1 inh | MPTP inh | tim10-1 confirm | TIM10 conf
CCCc1cc(N2CCCC2)n2nc(C)c(-c3ccccc3)c2n1 | 51* | 29 | 47* | 46 | 33 | 23 | 19
CCCc1cc(NCc2ccccn2)n2nc(C)c(-c3ccccc3)c2n1 | 47* | 37 | 43* | 45 | -1 | 58* | 76*
COc1ccc(NC(=O)c2nn(C34CC5CC(CC(C5)C3)C4)cc2[N+](=O)[O-])cc1 | 18 | -20 | 5 | 19 | -1 | nt | nt
CCCCc1ccc(NC(=S)N2CCCC(C)C2)cc1 (stereo unspecified) | 45* | 25 | 43* | 36 | -1 | 29 | 31*
CCOC(=O)[C@]12CCC=C1N(Cc1ccccc1)C(=O)[C@H](CC(=O)N1CCOCC1)C2 | nt | nt | nt | nt | 0 | nt | nt
O=C1c2ccccc2C(Nc2ccc3c(c2)OCCO3)N1Cc1ccccc1 (stereo unspecified) | 23 | 21 | 40 | 39 | 0 | 7 | nt
Nc1c(C(=O)c2ccc(Br)s2)oc2ccccc12 | 43* | -18 | 47* | 31 | 3 | 35* | 42*
O=C(/C=C/c1cccs1)c1cc(F)ccc1OC(=O)N1CCOCC1 | 54* | 2 | 53* | 47 | 0 | 55* | -26
CCOc1cc2c3c(c1)C1(Nc4ccccc4S1)C(=O)N3C(C)(C)CC2C (stereo unspecified) | 47* | 3 | 49* | 46 | 1 | 48* | 32*
CC(C)NC(=S)N/N=C1\CCCCC1C1CCCCC1 (stereo unspecified) | 42* | -18 | 44* | 47 | 4 | 32* | 29
CCOC(=O)c1ccc(N=c2scc(C)n2CC)cc1 | 10 | -57 | 43* | 33 | 3 | 22 | nt
Cc1cc([N+](=O)[O-])ccc1-c1ccc(C2Nc3ccccc3C(=O)N2O)o1 (stereo unspecified) | 41* | 41 | 53* | 42 | 4 | 36* | 20
O=C(Nc1ncc(Cc2cccc(Cl)c2Cl)s1)C1CCCO1 (stereo unspecified) | -31 | -72 | -7 | 30 | 1 | nt | nt
CCOc1ccc(NC(=O)CN2C(=O)NC(CCc3ccccc3)C2=O)cc1OCC (stereo unspecified) | 5 | 14 | 6 | 5 | 1 | nt | nt
Cc1cc(Br)c2c(c1)/C(=C/C(=O)c1cccs1)C(=O)N2 | 50* | 21 | 47* | 42 | -8 | 34* | 68*
COc1ccc(S(=O)(=O)N2CCC(C(=O)NCCC(=O)NCc3ccccn3)CC2)cc1 | nt | nt | nt | nt | 0 | nt | nt
Oc1ccc(C(=S)N2CCN(c3cccc(Cl)c3)CC2)cc1 | 54* | 11 | 41* | 25 | -1 | 53* | 48*
O=S1(=O)CC(N2CCC(Cc3ccccc3)CC2)CN1C1CCCCC1 (stereo unspecified) | nt | nt | nt | nt | 0 | nt | nt
COc1ccc(N(C)C(=O)c2cc3c(s2)-c2ccccc2OC3)c(OC)c1 | -57 | -16 | 8 | 16 | -2 | nt | nt

Source: PubChem BioAssay
